Results filed as inconclusive are left out. Calls of active or inactive are those of the source. Calls come from the whole dose curve; as a rule, active = well fitted curve in the direction sought with a large enough effect; inconclusive = small, poorly fitted or top-dose-only effect, or effect the other way, or another doubt; inactive = no such curve, though single readings can be large or run the other way.
Target: Alpha-galactosidase A (Homo sapiens) (UniProt P06280)
Experiment: Confirmation of Inhibitors of Human alpha-Galactosidase Using Spleen Homogenate
Details: alpha-galactosidase enzyme activity; series mostly up to 56.2 µM
How it was run: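 AC50 values come from Hill-equation fits of normalised 4-methylumbelliferone fluorescence (365/440 nm, read after NaOH/glycine stop). Enzyme source: spleen homogenate; substrate 1 mM final; pH 5.0 citrate buffer; 40 min at 37C; compound titration 0.5 nM–58 uM.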

Alpha-galactosidase A (Homo sapiens), sequence (P06280 32-429 limits assumed): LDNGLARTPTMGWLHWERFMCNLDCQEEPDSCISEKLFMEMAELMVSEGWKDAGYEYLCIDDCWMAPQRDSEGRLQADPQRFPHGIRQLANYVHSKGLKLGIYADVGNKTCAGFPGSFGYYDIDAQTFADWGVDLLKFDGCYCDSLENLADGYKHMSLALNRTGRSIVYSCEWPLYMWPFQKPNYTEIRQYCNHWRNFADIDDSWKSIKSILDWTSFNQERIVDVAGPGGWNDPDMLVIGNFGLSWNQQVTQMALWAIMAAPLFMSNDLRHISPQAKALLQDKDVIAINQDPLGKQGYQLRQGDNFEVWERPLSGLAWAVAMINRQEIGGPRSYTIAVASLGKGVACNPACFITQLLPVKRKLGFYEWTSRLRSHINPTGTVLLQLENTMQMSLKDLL

outcome, inactive:
Cc1sc(-c2cc3ccccc3oc2=O)nc1-c1ccc(Cl)cc1, C=CCCCCCCCCCCCc1ccco1, CCc1ccc(N=CC23c4ccccc4C(c4ccccc42)C2C(=O)N(c4ccc(OC)cc4)C(=O)C23)cc1 (configuration not stated), COc1cc(CN2CCC(CO)(Cc3cccc(C(F)(F)F)c3)CC2)ccc1F, COc1cc(/C=N/Nc2ccc(Cl)c(C(=O)O)c2)ccc1OC(=O)c1ccccc1F, O=C(c1ccccc1)N1CCN(C(=O)N(c2ccccc2)c2ccccc2)CC1, COc1ccc(C2C(C(=O)c3ccco3)=C(O)C(=O)N2CC2CCCO2)c(OC)c1 (configuration not stated), Cc1ccc(S(=O)(=O)N2CCOCC2)cc1, Cc1ccc(CCNC(=O)CNC(=S)N(Cc2ccccc2)Cc2cccnc2)cc1, O=C(CSc1ncc(C(F)(F)F)cc1Cl)N1CCN(S(=O)(=O)c2ccccc2)CC1, Nc1c(NCCN2CCOCC2)c2ccccc2oc1=O, O=C(O)Cn1nnnc1SCC(=O)Nc1ccc(OC(F)(F)F)cc1, O=S(=O)(c1ccc(Cl)cc1)N1CCOCC1, O=c1[nH]c(CN2CCN(c3ccccc3O)CC2)nc2ccccc12, Cc1nnc(SCC(=O)Nc2nsc(-c3ccc(C(C)(C)C)cc3)n2)s1, CCc1sc(-c2cc3cc(Cl)ccc3oc2=O)nc1-c1ccccc1, CCNc1sc(C(=O)c2cccs2)c(N)c1-c1nc2ccccc2s1, NC(=O)NN=C1c2cc(S(=O)(=O)N3CCOCC3)ccc2-c2ccc(S(=O)(=O)N3CCOCC3)cc21, Cc1ccc(-c2cc(C(=O)N3CCN(S(=O)(=O)c4ccc(Br)s4)CC3)[nH]n2)c(C)c1, COc1cc(/C=C/c2ccc3ccccc3n2)cc(OC)c1O, Cc1ccc(N=Nc2c(N)nn(-c3ccccc3)c2N)cc1, COc1cc(-c2cc(N3C(=O)Nc4ccccc4N3O)n[nH]2)cc(OC)c1OC, OCC(O)C1OC(Nc2ccc(Cl)cc2)C(O)C1O (configuration not stated), Cc1ccccc1Nc1c(-c2cccs2)nc2cccc(C)n12, CN(C(=O)N1CCN(S(=O)(=O)c2ccccc2)CC1)c1ccccc1, Nc1ccccc1S(=O)(=O)N1CCOCC1, Cc1ccc(N/N=C2\CCS(=O)(=O)c3sccc32)cc1, Cc1cc(/C=N/NC(=O)c2ccc(O)cc2)c(C)n1C1CC1, CCOc1ccc2c(c1)c(=O)c(S(=O)(=O)c1ccc(C)cc1)cn2Cc1ccccc1Cl, COc1cccc2cc(-c3nc4c(s3)CCc3ccccc3-4)c(=O)oc12, O=C(NCC1CCOCC1)c1ccc2nc(Cc3cccc(Cl)c3)oc2c1, CCOc1cc(CNc2ccc(O)cc2)cc(Cl)c1OCc1ccccc1, Cc1ccc(S(=O)(=O)N(C)C)cc1NC(=O)COC(=O)Cc1ccc(Br)cc1, Cc1[nH]n(C(N)=S)c(=O)c1N=Nc1ccc2ccccc2c1, CCc1ccc(-c2nc(-c3cc4ccc(OC(C)=O)cc4oc3=O)sc2C)cc1, O=C(Cc1ncc(C(F)(F)F)cc1Cl)NCCc1ccccc1, O=C1CCCC/C1=C\Nc1ccc(O)cc1

— PubChem BioAssay AID2108 (National Center for Advancing Translational Sciences (NCATS), 2009)
